Assay [1] in a line: qHTS for Inhibitors of the Functional Ribonucleoprotein Complex (vRNP) of Lassa (LASV) Arenavirus: LASV Primary Screen - GLuc reporter signal (AID 1347082; calls by dose curve; tested in HEK293 reporter line; further: series mostly up to about 57 µM; nearly all actives have a fitted effect of over 60% in size). A general note: qHTS replaces the single test concentration by a dilution series.
Assay [2] is described as follows: qHTS for Inhibitors of the Functional Ribonucleoprotein Complex (vRNP) of Lassa (LASV) Arenavirus: Viability assay - alamar blue signal for LASV Primary Screen (AID 1347083; calls by dose curve; tested in HEK293 reporter line; further: nearly all actives have a fitted effect of over 80% in size; further: potency means the concentration at half of the fitted maximal effect).
The nature of assay [3]: qHTS for Inhibitors of the Functional Ribonucleoprotein Complex (vRNP) of Lymphocytic Choriomeningitis Arenaviruses (LCMV): Viability assay - alamar blue signal for LCMV Primary Screen (AID 1347085; calls by dose curve; tested in HEK293 reporter line; further: nearly all actives have a fitted effect of over 80% in size; further: potency means the concentration at half of the fitted maximal effect).
For assay [4], the target named is T1, Tyrosine-protein phosphatase non-receptor type substrate 1 (Homo sapiens) + Leukocyte surface antigen CD47 (Homo sapiens) (UniProt P78324+Q08722). As to the kind of experiment: CD47-SIRPalpha protein protein interaction - LANCE assay qHTS validation (AID 1347057; active means well fitted curve in the direction sought with a large enough effect in the signal ratio, with a control signal flat, not every such curve was filed as active; the % refers to the signal ratio; further: series mostly up to about 38 µM). An outline of the steps: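 First, His-tagged CD47 and Eu-labelled anti-His antibody met the compound for 30 min; next, site-specifically biotinylated SIRPalpha was added for 30 min; finally streptavidin-APC was added before reading the TR-FRET ratio.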
T1 sequence (P78324 whole entry, looked up): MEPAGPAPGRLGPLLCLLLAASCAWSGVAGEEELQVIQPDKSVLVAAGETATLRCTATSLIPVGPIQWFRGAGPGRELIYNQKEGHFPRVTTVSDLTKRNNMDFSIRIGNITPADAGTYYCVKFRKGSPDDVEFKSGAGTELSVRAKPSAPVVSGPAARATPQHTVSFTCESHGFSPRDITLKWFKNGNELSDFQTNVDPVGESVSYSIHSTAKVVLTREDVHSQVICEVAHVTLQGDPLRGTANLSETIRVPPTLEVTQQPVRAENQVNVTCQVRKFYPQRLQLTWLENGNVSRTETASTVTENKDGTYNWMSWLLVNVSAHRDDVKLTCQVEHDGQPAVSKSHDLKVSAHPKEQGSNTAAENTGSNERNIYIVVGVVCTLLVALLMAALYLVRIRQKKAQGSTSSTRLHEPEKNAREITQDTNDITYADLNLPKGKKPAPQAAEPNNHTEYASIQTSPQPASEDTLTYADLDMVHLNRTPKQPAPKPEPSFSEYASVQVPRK
T1 sequence (Q08722 whole entry, looked up): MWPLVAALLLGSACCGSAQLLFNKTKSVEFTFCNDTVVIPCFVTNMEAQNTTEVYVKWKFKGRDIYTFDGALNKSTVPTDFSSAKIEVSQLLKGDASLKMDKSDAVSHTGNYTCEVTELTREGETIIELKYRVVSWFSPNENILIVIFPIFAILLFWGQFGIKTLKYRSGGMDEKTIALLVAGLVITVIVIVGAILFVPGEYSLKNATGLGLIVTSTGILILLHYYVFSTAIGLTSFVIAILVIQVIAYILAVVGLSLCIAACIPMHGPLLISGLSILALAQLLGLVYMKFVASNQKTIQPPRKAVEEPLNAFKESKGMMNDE

Assay [5] deals with T1, Tyrosine-protein phosphatase non-receptor type substrate 1 (Homo sapiens) + Leukocyte surface antigen CD47 (Homo sapiens). As to the kind of experiment: CD47-SIRPalpha protein protein interaction - HTRF assay qHTS validation (AID 1347058; active means well fitted curve in the direction sought with a large enough effect in the signal ratio, not every such curve was filed as active; the % refers to the signal ratio; further: series mostly up to about 38 µM). The essentials: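 TR-FRET read (Ch1/Ch2 ratio) of soluble extracellular CD47 and Avi-biotinylated SIRPalpha domains in PBS pH 7.4 with 0.05% IGEPAL; 7-point compound titration. Sequential 30 min room-temperature steps; non-biotinylated SIRPalpha as control inhibitor.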
Background: In TR-FRET formats the signal depends on donor and acceptor labels being close together.

Assay [6] shares this target. As to the kind of experiment: CD47-SIRPalpha protein protein interaction - Alpha assay qHTS validation (AID 1347059).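 Further: bead proximity luminescence from CD47 binding SIRPalpha after compound preincubation with SIRPalpha.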 The essentials:
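Soluble extracellular domains: Avi-tag biotinylated SIRPalpha (25 nM) preincubated 30 min RT with compound, then 6His-CD47 (12.5 nM) 30 min; Ni-NTA acceptor and streptavidin donor beads (10 ug/mL) 30 min, AlphaScreen read. PBS pH 7.4, 0.05% IGEPAL.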

The target in assay [7] is Parathyroid hormone/parathyroid hormone-related peptide receptor (Homo sapiens) (UniProt Q03431). As to the kind of experiment: qHTS for PTHR1 Agonists: Optimization Screen against the NCGC LOPAC library (AID 1347079).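 Further: GloSensor cAMP luminescence in HEK-293 GP2 cells expressing human PTHR1 with IBMX.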 The essentials: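 Agonist readout: GloSensor cAMP luminescence, read after 15 min at room temperature. HEK-293-derived GP2 line carries PTHR1; compounds tested as a titration for 1 hr at 37C in presence of IBMX. M-PTH (1-15) served as control.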
Chain of Parathyroid hormone/parathyroid hormone-related peptide receptor (Homo sapiens) (Q03431 whole entry, looked up): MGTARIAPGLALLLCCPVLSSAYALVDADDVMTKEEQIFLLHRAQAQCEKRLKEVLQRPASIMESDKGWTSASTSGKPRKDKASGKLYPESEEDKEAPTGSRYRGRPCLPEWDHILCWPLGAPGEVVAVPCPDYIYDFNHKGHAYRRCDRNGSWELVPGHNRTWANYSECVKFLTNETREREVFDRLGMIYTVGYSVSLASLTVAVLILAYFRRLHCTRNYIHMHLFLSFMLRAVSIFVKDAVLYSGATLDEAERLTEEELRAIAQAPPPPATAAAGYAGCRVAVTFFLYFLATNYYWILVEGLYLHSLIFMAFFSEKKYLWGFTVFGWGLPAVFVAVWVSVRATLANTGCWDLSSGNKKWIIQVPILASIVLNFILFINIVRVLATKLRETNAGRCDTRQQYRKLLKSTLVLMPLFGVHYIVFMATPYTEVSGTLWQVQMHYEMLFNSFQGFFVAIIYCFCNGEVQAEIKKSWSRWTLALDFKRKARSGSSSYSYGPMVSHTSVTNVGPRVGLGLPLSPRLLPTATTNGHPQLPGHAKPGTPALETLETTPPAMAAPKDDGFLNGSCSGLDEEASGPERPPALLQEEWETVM

Assay [8] has as its target Nucleoprotein (Lymphocytic choriomeningitis virus (strain Armstrong)) (UniProt P09992). As to the kind of experiment: qHTS for Inhibitors of the Functional Ribonucleoprotein Complex (vRNP) of Lymphocytic Choriomeningitis Arenaviruses (LCMV): LCMV Primary Screen - GLuc reporter signal (AID 1347086; calls by dose curve; further: series mostly up to about 57 µM; nearly all actives have a fitted effect of over 70% in size).
Assay [9] in a line: qHTS of pediatric cancer cell lines to identify multiple opportunities for drug repurposing: Primary screen for TC32 cells (AID 1347089). Further: nearly all actives have a fitted effect of over 60% in size. An outline of the steps: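 A viability screen of TC32 cells was run over 48 h, with primary MIPE doses spanning 0.78 nM–46 µM and NPC doses 0.59 nM–46 µM. ATP luminescence (CellTiter-Glo) served as the read-out.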
A short description of assay [10]: qHTS of pediatric cancer cell lines to identify multiple opportunities for drug repurposing: Primary screen for DAOY cells (AID 1347090). Further: series mostly up to about 46 µM; nearly all actives have a fitted effect of over 55% in size. An outline of the steps: (§1)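 Eight- or eleven-point concentration series, 48 h treatment at 37 degrees C in growth media; readout CellTiter-Glo luminescence. Potency and efficacy were taken from the concentration-response curves.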

The nature of assay [11]: qHTS of pediatric cancer cell lines to identify multiple opportunities for drug repurposing: Primary screen for SJ-GBM2 cells (AID 1347091). The essentials:
as §1

Assay [12] in a line: qHTS of pediatric cancer cell lines to identify multiple opportunities for drug repurposing: Primary screen for BT-37 cells (AID 1347094). Further: series mostly up to about 57 µM. An outline of the steps:
(§2)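 Phenotypic viability qHTS, 48 h compound exposure, CellTiter-Glo luminescence read-out; multi-concentration dosing so that potency and efficacy derive directly from the primary screen's curves.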

The nature of assay [13]: qHTS of pediatric cancer cell lines to identify multiple opportunities for drug repurposing: Primary screen for NB-EBc1 cells (AID 1347095). The essentials: as §2
The nature of assay [14]: qHTS of pediatric cancer cell lines to identify multiple opportunities for drug repurposing: Primary screen for U-2 OS cells (AID 1347096). Further: nearly all actives have a fitted effect of over 50% in size. An outline of the steps: (§3)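 Cells (500-1,000/well) in growth media were settled 5 h at 37 degrees C, then given compounds for 48 h. Viability was read as CellTiter-Glo luminescence. Primary runs used MIPE at 11 points (0.78 nM-46 µM) and NPC at 8 points (0.59 nM-46 µM); follow-ups used 11 points.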

Assay [15] in a line: qHTS of pediatric cancer cell lines to identify multiple opportunities for drug repurposing: Primary screen for Saos-2 cells (AID 1347097). Further: nearly all actives have a fitted effect of over 40% in size. An outline of the steps:
as §2

The nature of assay [16]: qHTS of pediatric cancer cell lines to identify multiple opportunities for drug repurposing: Primary screen for SK-N-SH cells (AID 1347098).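 Further: DMSO served as neutral control and bortezomib at 2.3 µM as positive control; nearly all actives have a fitted effect of over 65% in size.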 An outline of the steps: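 Cells (500-1,000/well) rested 5 h, then received compounds for 48 h; metabolically active cells were measured by CellTiter-Glo luminescence. Final concentrations spanned up to 46 µM (MIPE, 11-point) or 0.59 nM-46 µM (NPC, 8-point) in primary screens, 11-point in follow-ups.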

The nature of assay [17]: qHTS of pediatric cancer cell lines to identify multiple opportunities for drug repurposing: Primary screen for NB1643 cells (AID 1347099). Further: nearly all actives have a fitted effect of over 50% in size. The essentials: as §2
Assay [18] can be described thus: qHTS of pediatric cancer cell lines to identify multiple opportunities for drug repurposing: Primary screen for LAN-5 cells (AID 1347100). An outline of the steps: as §3
Assay [19] can be described thus: qHTS of pediatric cancer cell lines to identify multiple opportunities for drug repurposing: Primary screen for A673 cells (AID 1347092). Further: nearly all actives have a fitted effect of over 45% in size. An outline of the steps:
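Titration-based qHTS on A673 cells: MIPE compounds spanned 11 points (0.78 nM to 46 µM final), NPC compounds 8 points (0.59 nM to 46 µM final). Viability after 48 h was measured by ATP luminescence.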

The nature of assay [20]: qHTS of pediatric cancer cell lines to identify multiple opportunities for drug repurposing: Primary screen for SK-N-MC cells (AID 1347093). Further: series mostly up to about 46 µM. The essentials:
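Metabolically active cells were quantified by ATP-dependent luminescence (CellTiter-Glo, 15 min at room temperature) following 48 h treatment. Cells had been plated at 500-1,000 per well and settled for 5 h beforehand.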

Records with an inconclusive call do not appear. Active and inactive are the calls of the source. Unless noted, the call rests on the fitted dose curve; in most records, active means well fitted curve in the direction sought with a large enough effect; inconclusive means small, poorly fitted or top-dose-only effect, or another doubt; inactive means no such curve, though single readings can be large; an effect the other way counts as inactive or inconclusive.

The results in this text go back to PubChem BioAssay (NCATS).

Chain of Nucleoprotein (Lymphocytic choriomeningitis virus (strain Armstrong)) (P09992 whole entry, looked up): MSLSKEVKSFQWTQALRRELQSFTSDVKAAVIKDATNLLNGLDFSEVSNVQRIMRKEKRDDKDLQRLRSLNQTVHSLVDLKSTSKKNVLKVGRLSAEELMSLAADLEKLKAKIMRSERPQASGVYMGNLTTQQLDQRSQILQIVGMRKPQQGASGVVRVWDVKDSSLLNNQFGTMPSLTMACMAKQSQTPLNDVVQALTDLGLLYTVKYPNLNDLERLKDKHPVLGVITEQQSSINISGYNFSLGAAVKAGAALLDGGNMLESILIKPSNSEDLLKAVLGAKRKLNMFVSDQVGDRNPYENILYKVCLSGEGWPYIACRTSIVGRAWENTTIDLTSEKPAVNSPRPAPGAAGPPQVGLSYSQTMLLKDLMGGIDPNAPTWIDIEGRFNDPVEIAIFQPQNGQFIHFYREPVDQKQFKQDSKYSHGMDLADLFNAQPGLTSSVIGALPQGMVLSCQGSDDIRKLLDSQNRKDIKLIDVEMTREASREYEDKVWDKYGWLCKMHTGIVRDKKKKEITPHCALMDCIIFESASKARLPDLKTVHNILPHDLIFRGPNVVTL

For the molecule `O=C(O)C(Cc1cc(I)c(O)c(I)c1)c1ccccc1` (centres undefined), the Potency entry in assay [1] was “inactive”.

As for `C=CCNc1nc(NCC=C)nc(N2CCN(C(c3ccc(F)cc3)c3ccc(F)cc3)CC2)n1`, the Potency entry in assay [1], in assay [2] and in assay [3] was “inactive” each time.

Consider `COC(=O)Nc1nc2ccc(Sc3ccccc3)cc2[nH]1`, for which, in assay [1], the Potency result is “inactive”. Moreover, the Potency in [2] and in [3] was 5.44 µM (active) each time.

For the molecule `c1ccc(-c2ccc(C(c3ccccc3)n3ccnc3)cc2)cc1` (centres undefined), the Potency result in assay [1], in [2] and in [3] was “inactive” throughout.

For the molecule `CCNC(=O)N1CCN(CCCC(c2ccc(F)cc2)c2ccc(F)cc2)CC1`, the Potency entry in [1], in assay [2] and in assay [3] was “inactive” each time.

Turning to `COC(=O)[C@H]1[C@H]2C[C@@H]3c4[nH]c5cc(OC)ccc5c4CCN3C[C@H]2C[C@@H](OC(=O)/C=C/c2ccc(O)c(OC)c2)[C@@H]1OC`, the Potency result in [1] was “inactive”.

In the case of `Cc1nc2n(c(=O)c1CCN1CCC(C(=O)c3ccc(F)cc3)CC1)CCS2`, the Potency result in assay [1], in [2] and in assay [3] was “inactive” each time.

As to `Oc1c(Cl)cc(Cl)cc1Sc1cc(Cl)cc(Cl)c1O`, the Potency entry in [1] and in [2] was “inactive” each time.

Consider `CCCCc1ccc2nc(NC(=O)OC)[nH]c2c1`, for which, in assay [1], the Potency entry is “inactive”. Also, the figures for the Potency in [2] and in assay [3] were 0.0685 µM (active) and 0.0385 µM (active), respectively.

`CCCCOc1cc(C(=O)NCCN(CC)CC)c2ccccc2n1`: the Potency entry in assay [1] and in [2] was “inactive” in each case.

Turning to `COc1ccc([C@@H]2Sc3ccccc3NC(=O)[C@@H]2O)cc1`, the Potency entry in [1] was “inactive”.

For the molecule `CCCCC(CC)COC(=O)C(C#N)=C(c1ccccc1)c1ccccc1` (centres undefined), in assay [1], the Potency entry is “inactive”.

For the molecule `COC(=O)C1=CCCN(C)C1`, the result in [4], in [5], in [6] and in assay [7] was inactive. Also, the Potency entry in assay [1], in assay [2], in assay [3], in assay [8], in assay [9] and in [10] was “inactive” in each case. Moreover, the Potency result in assay [11], in assay [12], in assay [13], in [14], in assay [15] and in assay [16] was “inactive” in each case. Besides, the Potency result in assay [17] and in assay [18] was “inactive” throughout.

Turning to `CC(=O)Oc1ccc(C2(c3ccc(OC(C)=O)cc3)Oc3ccccc3NC2=O)cc1`, in assay [1], the Potency entry is “inactive”.

Regarding `NC(=O)C1(N2CCCCC2)CCN(CCCN2c3ccccc3CCc3ccc(Cl)cc32)CC1`, the Potency entry in assay [1] is “inactive”.

With `NC(=O)CN1CCCC1=O`, the result in assay [4], in assay [5], in assay [6] and in [7] was inactive. Moreover, the Potency result in assay [1], in [2], in assay [3], in assay [8], in [9] and in assay [10] was “inactive” each time. The Potency entry in [11], in assay [19], in [20], in assay [12], in [13] and in [14] was “inactive” each time. Further, the Potency entry in [15], in [16], in assay [17] and in assay [18] was “inactive” throughout.

Take `COc1ccc(C(=O)N2CCCC2=O)cc1`: the outcome in [4], in [5], in assay [6] and in assay [7] was inactive. In addition, the Potency result in assay [1], in [2], in [3], in assay [8], in assay [9] and in assay [11] was “inactive” each time. Further, the Potency entry in assay [19], in [12], in [13], in assay [14], in [15] and in assay [16] was “inactive” in each case. For the same molecule, the Potency result in [17] and in assay [18] was “inactive” throughout.

Consider `CC(C)=CCNc1ncnc2c1ncn2[C@@H]1O[C@H](CO)[C@@H](O)[C@H]1O`, for which the Potency result in assay [1] is “inactive”.

In the case of `COc1cccc2c1C(=O)c1c(O)c3c(c(O)c1C2=O)C[C@@](O)(C(=O)CO)C[C@@H]3O[C@H]1C[C@H](N)[C@H](O[C@@H]2CCCCO2)[C@H](C)O1`, the Potency result in assay [1] is “inactive”.

On to `COC(=O)C1=C(C)NC(C)=C(C(=O)OC(C)(C)CN(C)CCC(c2ccccc2)c2ccccc2)C1c1cccc([N+](=O)[O-])c1` (centres undefined), for which the Potency entry in assay [1], in assay [2] and in assay [3] was “inactive” each time.

For `COc1ccc(/C=C/C(=O)c2ccc(OC)cc2OC)cc1`, the Potency result in assay [1], in assay [2] and in [3] was “inactive” throughout.

In the case of `O=C(CCCN1CCC(O)(c2cccc(C(F)(F)F)c2)CC1)c1ccc(F)cc1`, the Potency entry in [1], in assay [2], in assay [3] and in [8] was “inactive” each time.

With `C[C@@H](C1=C(CCN(C)C)Cc2ccccc21)c1ccccn1`, the Potency entry in assay [1] and in assay [2] was “inactive” each time.

In the case of `Cc1c(C(=O)NN2CCCCC2)nn(-c2ccc(Cl)cc2Cl)c1-c1ccc(Cl)cc1`, the Potency entry in assay [1], in assay [2] and in assay [3] was “inactive” throughout.

For the molecule `O=C(O)c1nn(Cc2ccc(Cl)cc2Cl)c2ccccc12`, the outcome in [4], in [5], in [6] and in assay [7] was inactive. The Potency entry in [1], in [2], in assay [3], in assay [8], in assay [9] and in assay [11] was “inactive” each time. In addition, the Potency result in [19], in assay [20], in assay [12], in [13], in assay [14] and in assay [15] was “inactive” in each case. Also, the Potency entry in assay [16], in assay [17] and in assay [18] was “inactive” in each case.

Take `CCN(CC)CCCC(C)Nc1c2ccc(Cl)cc2nc2ccc(OC)cc12` (centres undefined): in assay [1], the Potency entry is “inactive”.

As to `CC(C(O)c1ccccc1)N(C)CCOC(c1ccccc1)c1ccccc1` (centres undefined), in assay [1], the Potency entry was “inactive”.

Turning to `CC(=C(CCOC(=O)C(C)C)SSC(CCOC(=O)C(C)C)=C(C)N(C=O)Cc1cnc(C)nc1N)N(C=O)Cc1cnc(C)nc1N`, the Potency result in assay [1] and in assay [2] was “inactive” throughout.
